Source: PubChem BioAssay (EPA / NIEHS)
Results filed as inconclusive are left out. Calls of active or inactive are those of the source. How the source made its calls: active means hit-call score of the fitted dose curve at least 0.9, where 1 is the maximum; inconclusive means response in the unintended direction; inactive means score below 0.9.

assay: Tanguay_ZF_120hpf_SNOU_legacy: (Legacy) Oregon State University Tanguay Lab 120 Hour Post-fertilization zebrafish Assay for Snout Malformation (AID 2283637)
Experimental: Tanguay_ZF_120hpf_legacy is a whole embryo, multiplexed endpoint assay using zebrafish larvae exposed for 120 hours post fertilization on a 96-well plate.Tanguay_ZF_120hpf_SNOU_legacy is one of one assay component(s) measured or calculated from the Tanguay_ZF_120hpf_legacy assay. It is designed to make measurements of zebrafish development as detected with brightfield microscopy of developing zebrafish embryos.Data from the assay component Tanguay_ZF_120hpf_SNOU_legacy was analyzed into 1 assay endpoints. This assay endpoint, Tanguay_ZF_120hpf_SNOU_legacy, was analyzed in the positive analysis fitting direction relative to DMSO as the negative control and baseline of activity. Using a type of morphology reporter, gain-of-signal activity can be used to understand changes in developmentals as they relate to the whole embryo. To generalize the intended target to other relatable targets, this assay endpoint is annotated to the zebrafish development intended target family, where the subfamily is embryonic snout morphogenesis.
Zebrafish husbandry: Tropical 5D wild-type adult zebrafish were housed in at an approximate density of 1000 per 100 gallon tank at the Sinnhuber Aquatic Research Laboratory, Oregon State University, Corvallis, OR. Each tank was kept at standard laboratory conditions of 28C on a 14-h light/10-h dark photoperiod in fish water consisting of reverse osmosis water supplemented with a commercially available salt (Instant Ocean). Spawning funnels were placed into the tanks the night prior, and embryos were collected and staged. To increase bioavailability, the chorion was enzymatically removed using pronase (63.6mg/ml, >/= 3.5U/mg, Sigma-Aldrich: P5147) at 4 hours post fertilization (hpf) using a custom automated dechorionator.Chemical exposures: Six hpf dechorionated embryos were placed 1 embryo per well in a 96-well plate prefilled with 90 ul of EM using automated embryo placement systems (AEPS). Ten microliters of each row of dilution plate 2 was added to 2 exposure plates. The final DMSO concentration used was 0.64% (vol/vol). Thirty-two embryos were also exposed to 5uM trimethyltin chloride (positive control). Plates were sealed to prevent evaporation and foil covered to reduce light exposure and kept in a 28C incubator. Embryos were statically exposed until 120 hpf. At 24 hpf, embryos were assessed for photomotor response using a custom photomotor response analysis tool (PRAT) and for developmental toxicity endpoints (MO24: mortality at 24 hpf, DP: developmental progression, SM: spontaneous movement, and NC: notochord distortion). At 120 hpf, locomotor activity was measured using Viewpoint Zebralab and assessed for 18 endpoints. Zebrafish acquisition and analysis program (ZAAP), a custom program designed to inventory, acquire, and manage zebrafish data, was used to collect developmental endpoints as either present or absent (i.e., binary responses were recorded). If mortality occurred for an embryo (at either 24 or 120 hpf), the non-mortality endpoints were not measured.

Structure (SMILES)	AC50	outcome
CCc1nn(C)c(C(=O)NCc2ccc(C(C)(C)C)cc2)c1Cl	6.18 µM (active)	
CCOP(=S)(OCC)SCn1c(=O)oc2cc(Cl)ccc21		inactive
COc1nc(NC(C)C)nc(NC(C)C)n1		inactive
CCNc1nc(Cl)nc(NCC)n1		inactive
COC(=O)c1ccccc1C(=O)OC		inactive
CC1COC(Cn2cncn2)(c2ccc(Oc3ccc(Cl)cc3)cc2Cl)O1 (stereo not given)		inactive
CCOC(=O)C(Cl)Cc1cc(-n2nc(C)n(C(F)F)c2=O)c(F)cc1Cl (stereo not given)	4.26 µM (active)	
COP(N)(=O)SC (stereo not given)		inactive
N#Cc1nn(-c2c(Cl)cc(C(F)(F)F)cc2Cl)c(N)c1S(=O)C(F)(F)F (stereo not given)		inactive
C=CCC1=C(C)C(OC(=O)C2C(C=C(C)C)C2(C)C)CC1=O (stereo not given)		inactive
N#Cc1cc(Br)c(O)c(Br)c1		inactive
CC(C)Oc1cc(-n2nc(C(C)(C)C)oc2=O)c(Cl)cc1Cl		inactive
CCCN(CCC)c1c([N+](=O)[O-])cc(S(N)(=O)=O)cc1[N+](=O)[O-]		inactive
CCOC(=O)CC(SP(=S)(OC)OC)C(=O)OCC (stereo not given)	38.1 µM (active)	
CCCCNC(=O)OCC#CI		inactive
Cc1c(F)c(F)c(COC(=O)C2C(/C=C(\Cl)C(F)(F)F)C2(C)C)c(F)c1F (stereo not given)	4.35 µM (active)	
CN(C)C(=S)SSC(=S)N(C)C		inactive
CC1=C(C(=O)Nc2ccccc2)SCCO1		inactive
CCCCOC(=O)c1ccccc1C(=O)OCCCC		inactive
CS/C(C)=N/OC(=O)N(C)SN(C)C(=O)O/N=C(\C)SC		inactive

Structure (SMILES)	AC50	outcome
C=CC1(C)OC(=O)N(c2cc(Cl)cc(Cl)c2)C1=O (stereo not given)		inactive
CO/C=C(/C(=O)OC)c1ccccc1Oc1cc(Oc2ccccc2C#N)ncn1		inactive
CCOc1cc(Oc2ccc(C(F)(F)F)cc2Cl)ccc1[N+](=O)[O-]		inactive
COc1ccc(C(c2ccc(OC)cc2)C(Cl)(Cl)Cl)cc1		inactive
CNC(=O)ON=CC(C)(C)SC		inactive
Cc1ccc(-c2c(Cl)nc(C#N)n2S(=O)(=O)N(C)C)cc1		inactive
COC(=O)C=C(C)OP(=O)(OC)OC		inactive
O=C(O)c1nc(Cl)ccc1Cl		inactive
CON(C)C(=O)Nc1ccc(Cl)c(Cl)c1		inactive
CNC(=S)S		inactive
COc1cnc(OC)n2nc(NS(=O)(=O)c3c(OCC(F)F)cccc3C(F)(F)F)nc12		inactive
Oc1ccccc1-c1ccccc1		inactive
CC(C)(C)c1ccc(CSc2cnn(C(C)(C)C)c(=O)c2Cl)cc1		inactive
CC(Oc1ccc(Cl)cc1Cl)C(=O)O (stereo not given)		inactive
CCCCC(CC)COC(=O)c1ccccc1C(=O)OCC(CC)CCCC (stereo not given)		inactive
CC(C)C1(C)N=C(c2nc3ccccc3cc2C(=O)O)NC1=O (stereo not given)		inactive
COC(=O)N(OC)c1ccccc1COc1ccn(-c2ccc(Cl)cc2)n1		inactive
COC(=O)C(C)Oc1ccc(Oc2ccc(Cl)cc2Cl)cc1 (stereo not given)		inactive
OC(c1ccc(Cl)cc1)(c1cncnc1)c1ccccc1Cl (stereo not given)		inactive
CCNc1nc(Cl)nc(NC(C)C)n1		inactive
